Results taken from PubChem BioAssay.

assay: P. aeruginosa biofilm formation inhibitors, primary screen, strain PAO1, LB-PBS medium, absorbance 600 nm (AID 1176); also: test concentration not given here; settings: P. aeruginosa PAO1 growth/biofilm, A600, 12 h; higher = more signal; call rule not given here

z-score, inactive:
O=C1NC(=O)C2C1C=CC(C(O)c1cc(C(F)(F)F)cc(C(F)(F)F)c1)N2Nc1ccccn1 (stereo not given) 1.36
C=C(/C(=C/C[C@H](OC(C)=O)c1ccccc1OCCO)c1cnc2ccccc2c1)C(C)C 2.19
COC(=O)[C@H](Cc1ccccc1)N1CC2=C[C@@H](C3CC3)n3c(=O)n(C)c(=O)n3[C@H]2[C@@H]1[C@@H](O)Cc1ccccc1 0.0937
CC(=O)n1cc(C(O)C2C=CC3C(=O)N(c4ccccc4)C(=O)C3N2Nc2ccc([N+](=O)[O-])cc2)c2ccccc21 (stereo not given) 1.25
CN1C=C(C(=O)OCCS(C)(=O)=O)C(C(=O)OCCS(C)(=O)=O)=CC(c2ccc(CO)cc2)=CC1C1CC1 (stereo not given) -0.447
COC(=O)[C@]1(CCC(=O)OC(C)(C)C)N=C(c2ccc(OCCCO)cc2)O[C@@H]1c1ccccc1CN=[N+]=[N-] 1.53
C=CCNC(=O)[C@@H]1[C@H]2C(=O)O[C@H](c3ccccc3)[C@H](c3ccccc3)N2[C@H](c2ccc(OCCO)cc2)[C@@]12C(=O)Nc1ccc(C#CCC(C(=O)OC)C(=O)OC)cc12 1.89
COC(=O)C(CC#Cc1ccc2c(c1)[C@]1(C(=O)N2)[C@H](c2ccc(OCCO)cc2)N2[C@H](c3ccccc3)[C@H](c3ccccc3)OC(=O)[C@H]2[C@@H]1C(=O)N1CCc2cc(OC)c(OC)cc2C1)C(=O)OC 3.7
NC(=O)N1C(=O)C2C(C1=O)C1C=C(c3ccc(CO)cc3)C2C(c2cccs2)N1Cc1cccc(OC(F)(F)F)c1 (stereo not given) -0.79
C=CCC(OC(C)=O)[C@@H]1[C@@H](N(Cc2ccc(-c3ccccc3)cc2)C(=O)c2cccc3ccccc23)c2cc(OCCCO)ccc2N1C(=O)c1ccc(-c2ccccc2)cc1 (stereo not given in full) -0.0391
COc1cc(NN2C(C(O)c3ccco3)C=CC3C(=O)N(c4ccccc4)C(=O)C32)cc(OC)c1OC (stereo not given) 0.711
CC(C)[Si]1(C(C)C)O[C@@H](c2ccccc2)c2cc(-c3ccc(-c4ccc(Cl)c(Cl)c4)o3)nc(-c3ccccc3)c21 0.574
CCOC(=O)C[C@H]1[C@H](OC(=O)c2ccc(C(=O)c3ccccc3)cc2)[C@@H](NC(=O)c2ccc3ccccc3n2)c2cc(OCCCO)ccc2N1C(=O)c1ccccc1 0.0186
CC(C)C(O)C1C=CC2C(=O)NC(=O)C2N1Nc1ccc(Cl)cc1Cl (stereo not given) 0.751
COc1ccc(C#Cc2ccc3c(c2)[C@]2(C(=O)N3)[C@H](C(=O)Nc3nc4ccccc4s3)[C@H]3C(=O)O[C@H](c4ccccc4)[C@H](c4ccccc4)N3[C@@H]2c2ccc(O)cc2)cc1 0.145
COC(=O)[C@@]1(Cc2ccccc2)N=C(c2ccc(OCCCO)cc2)O[C@H]1c1ccccc1 0.991
[N-]=[N+]=Nc1ccccc1[C@H]1OC(c2ccc(OCCCO)cc2)=N[C@@]1(CCS(=O)(=O)c1ccccc1)C(N)=O 0.897
O=C1C[C@@](C(=O)NC2CC2)(c2ccc([N+](=O)[O-])cc2)[C@@H](c2ccc(CO)cc2I)N1C1CCCCC1 0.512
COc1cc2c(cc1OC)CN(C(=O)[C@H]1[C@@H]3C(=O)O[C@@H](c4ccccc4)[C@@H](c4ccccc4)N3[C@@H](c3ccc(O)cc3)[C@]13C(=O)Nc1ccccc13)CC2 1.67
O=C1O[C@H](c2ccccc2)[C@H](c2ccccc2)N2[C@H]1[C@@H](C(=O)N1CCCCCCC1)[C@]1(C(=O)Nc3ccc(C#CC4=CCCCC4)cc31)[C@H]2c1ccc(OCCO)cc1 2.25
COC(=O)[C@@]1(CCC(=O)OC(C)(C)C)N=C(c2ccc(OCCCO)cc2)O[C@H]1c1ccccc1N=[N+]=[N-] 2.78
O=C1C2C=CC(C(O)c3cc(C(F)(F)F)cc(C(F)(F)F)c3)N(n3cnnc3)C2C(=O)N1Cc1ccccc1 (stereo not given) 0.933
CCCCCN1CC=CC23O[C@@H]4C=CCCOC(=O)C4[C@H]2C(=O)N(CCCCCO)[C@@H]3C1=O (stereo not given in full) -0.304
COc1ccc([Si](C)(C)[C@@H]2[C@@H](CCO)O[C@]3(C(=O)N(Cc4ccc(N(C=O)c5ccccc5)cc4)c4ccccc43)[C@H]2C)cc1 1.46
C=CCOC(=O)[C@H]1[C@@H]2C(=O)O[C@@H](c3ccccc3)[C@@H](c3ccccc3)N2[C@@H](c2ccc(OCCOC(=O)[C@H]3C[C@H]4C(=O)N[C@@H](CCCCNC(C)=O)C(=O)N4[C@H]3c3cccc(OCCO)c3)cc2)[C@]12C(=O)Nc1ccccc12 3.14
